These results are taken from PubChem BioAssay (EPA / NIEHS).

Calls of active or inactive are those of the source. How the source made its calls: active means hit-call score of the fitted dose curve at least 0.9, where 1 is the maximum; inactive means score below 0.9.

The assay can be described thus: IUF_NPC2c_oligodendrocyte_migration_120hr: Leibniz Research Institute for Environmental Medicine (IUF) 120-hour Neural Progenitor Cell Migration Assay for Oligodendrocyte Migration (NPC2c) (AID 2284297).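 Further: O4-positive oligodendrocyte migration distance divided by radial glia migration distance.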 In short, it runs like this:
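Exposure runs 5 days from differentiation onset at 37C, seven concentrations plus solvent control, DMSO at most 0.1%, applied to primary hNPC spheres on laminin. After fixation, O4 immunostaining gives oligodendrocyte distance from the sphere core, relative to radial glia migration.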

Regarding `CC1(C)[C@H](C(=O)O[C@H](C#N)c2cccc(Oc3ccccc3)c2)[C@@H]1/C=C(\Cl)C(F)(F)F`, the result was inactive.
